Bioassay records (PubChem)
sEH inhibitor – inhibitors of human soluble epoxide hydrolase. inhibition, % at 2 µM. AID 707. recombinant human sEH enzymatic activity assay. 91,000 tested, 0.34% active. P34913; in the data active = inhibition above about 80%
Cav32 inh – human Cav3.2 channel inhibition, primary screen; 100,000 tested, 4% active; Cav3.2-expressing cells, Fluo-4 calcium fluorescence FDSS; stronger effect = lower value; B-score at 10 µM; O95180; AID 449739;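 active = single-dose well whose peak fluorescence ratio is a statistical outlier from its plate by either plate-standardised score or position-corrected B-score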
HUVEC tox IL1B – toxic to HUVEC cells under IL-1B stimulation; HUVEC cell count loss, Hoechst imaging, IL-1B stimulated; cell count reduction, % at 2 µM; 94,000 tested, 0.41% active;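 active = cell count reduction more than 3 SD above the screen-wide mean, cut at about 70% in these data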;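 also: normalized per plate to untreated control cells as the no-loss baseline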
IL1B NFkB inh – blocks IL-1B driven NFkB nuclear translocation in HUVEC cells | HUVEC IL-1B NFkB p65 nuclear translocation imaging | inhibition, % at 2 µM | AID 796 | 94,000 tested, 0.43% active;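 active = inhibition above about 30% together with a positive call from visual inspection of the well image, limit read from the data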;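 also: nuclear over cytoplasmic p65 intensity ratio measured by imaging; 0% = IL-1B stimulated DMSO wells and 100% = unstimulated DMSO wells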
sEH act – soluble epoxide hydrolase (human) activation. activation, % at 2 µM. 91,000 tested, 0.04% active. AID 717. P34913. purified human sEH enzymatic activity, activator screen; in the data active = activation above about 37%
IL1B NFkB pot – enhances IL-1B driven NFkB nuclear translocation. activation, % at 2 µM. HUVEC IL-1B NFkB p65 nuclear translocation imaging. 94,000 tested, 0.3% active;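 active = activation above 40%, about the mean plus 3 SD, also judged a hit on visual image review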;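 also: percent activation is computed from the nuclear over cytoplasmic p65 intensity ratio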
Starred values were filed as active, the others as inactive; u = inconclusive; x = not tested or not shown. This is a sample that favours compounds with a hit; in the whole collection about 4.6% have one here.

SMILES | sEH inhibitor | Cav32 inh | HUVEC tox IL1B | IL1B NFkB inh | sEH act | IL1B NFkB pot
c1csc(-n2nc3ccccc3n2)c1 | -6 | x | -4 | -2 | 3 | 2
COc1ccc(NC(=O)N(Cc2cccnc2)Cc2ccccc2Cl)c(OC)c1 | 0 | x | 1 | -9 | -1 | 9
Cc1ccc2c(CC(=O)NCC3COc4ccccc4O3)coc2c1 (centres undefined) | x | -6.6* | x | x | x | x
C=CCc1ccc(OCC(O)CN2CCC(Cc3ccccc3)CC2)c(OC)c1 (centres undefined) | 4 | -4* | -114 | 5 | -4 | -5
COc1ccc(C(=O)NCC(C)(C)SCc2c(C)cc(C)cc2C)cc1 | -12 | -3.3 | 4 | -7 | 11 | 7
Cc1cccc(N2CCN(C(=O)NCc3ccc(Cl)cc3)CC2)c1 | 23 | -9.6* | -14 | -12 | -21 | 12
C=CCn1c(SCc2nc(N)nc(N(C)C)n2)nnc1-c1cccnc1 | 11 | x | -13 | -28 | -11 | 28
CC(NC(=O)c1ccccc1Cl)C(=O)O (centres undefined) | -5 | 0.48 | 5 | -67 | 2 | 67*
COC(=O)CNS(=O)(=O)c1ccc(C)cc1 | -13 | -0.087 | 14 | -7 | 11 | 7
CCc1nc2ccccc2c(=O)n1NC(=O)c1c(O)c2cccc3c2n(c1=O)CCC3 | 8 | -6.1* | -77 | -5 | -9 | 5
CCc1cc(/C(Cc2csc(C)n2)=N/O)c(O)cc1O | 0 | -5.2* | 3 | 7 | 0 | -7
CCOC(=O)C1=NN(c2ccccc2)C2(S1)SC(C(C)=O)=C(C)N2c1ccccc1 (centres undefined) | -3 | -4.8* | -1 | 4 | 2 | -3
CN(CC(=O)Nc1ccc(C#N)cc1)Cc1ccc(Cl)c(Cl)c1 | x | -6.6* | 6 | 13 | x | -13
CCCOc1ccc(C(=O)NNC(=S)NC(=O)c2cc(-c3ccccc3)nc3ccccc23)cc1 | 13 | -7.3* | 23 | -5 | -8 | 5
C/C=C(\C)C(=O)OC1c2c(ccc3ccc(=O)oc23)OC(C)(C)C1OC(C)=O (centres undefined) | 0 | -3.2 | 2 | 2 | 5 | -2
Cc1ccc(Nc2nc(N)nc(CN3CCN(c4ccccc4F)CC3)n2)cc1 | 0 | -5.3* | 35 | 18 | -2 | -18
Cc1ccc(CN(C(=O)Cn2nnc3ccccc32)C(C(=O)NCc2ccco2)c2ccc(C)o2)cc1 (centres undefined) | 1 | -0.71 | 22 | 4 | 5 | -4
O=C(CCCSc1nnnn1-c1cccc2ccccc12)c1ccc(F)cc1 | -13 | -4.6* | 24 | 8 | 15 | -8
[O-]/[N+](=C\c1ccccc1)[C@@H]1CCCC[C@@H]1/[N+]([O-])=C/c1ccccc1 | 3 | 1.2 | 93* | 12 | -4 | -12
COC(=O)Nc1ccc(S(=O)(=O)N2CCCc3ccccc32)cc1 | x | -6.1* | x | x | x | x
Cc1cc(C)n(Cc2ccc(Cl)cc2Cl)c(=O)c1S(=O)(=O)c1ccccc1 | 11 | -4.3* | -39 | 11 | -10 | -11
CCCNC(=O)c1cccc(Cn2nc(C)c(Br)c2C)c1 | 10 | -0.14 | 12 | 5 | -10 | -5
Cc1ccc(NC(=O)C2CCN(S(C)(=O)=O)CC2)cc1C | 17 | 0.11 | -34 | -4 | -19 | 4
CN(Cc1ccccc1)c1oc(-c2ccco2)nc1C#N | 7 | -4.2* | -8 | 10 | -6 | -10
Cn1c(CNC(=O)Nc2ccccc2)nnc1SCc1ccccc1 | -2 | 0.65 | -10 | 2 | 2 | -3
SMILES | sEH inhibitor | Cav32 inh | HUVEC tox IL1B | IL1B NFkB inh | sEH act | IL1B NFkB pot
N#Cc1c(-c2ccco2)nc(SCC(=O)Nc2cccc(Cl)c2)[nH]c1=O | 4 | -0.45 | -7 | -1 | -5 | 1
CCc1ccc(OCC(=O)NC(=S)Nc2ccc(C)cc2C)c(Br)c1 | 12 | 1.1 | -24 | 12 | -10 | -12
COc1cccc(CNC(=O)c2cc3oc4ccccc4c3n2C)c1OC | 47 | 0.3 | -4 | -4 | -47 | 4
C#CCN1C(=O)C(O)(CC(=O)c2cccc(OC)c2)c2ccccc21 (centres undefined) | 1 | 0.83 | -4 | -11 | -3 | 11
Cc1cccc(C(=O)OCc2cc3ccccc3[nH]c2=O)c1 | -2 | -1.3 | 3 | 9 | 4 | -9
O=C(COc1ccc(Br)cc1)N1CCC(c2ccccc2)C1 (centres undefined) | 3 | -4.1* | -26 | -51 | -4 | u
CC(=O)Nc1sc2c(c1C(c1ccc(F)cc1)N1CCOCC1)CCCC2 (centres undefined) | 12 | -7.1* | -5 | 11 | -11 | -11
Cc1ccccc1N(CC(=O)NCCc1ccccc1)C(=O)c1ccc(N2CCCC2)nc1 | 8 | -4.8* | 11 | 6 | -10 | -6
C=CCNC(=O)c1ccc(C(=O)c2ccccc2)cc1 | 1 | 0.017 | 5 | 7 | 0 | -7
COCCCn1c(SCC(=O)Nc2cccc(C(=O)OC)c2)nnc1-c1ccncc1 | 3 | 0.44 | 19 | 0 | -4 | 0
Cc1ccc(NC(=S)NCC2CCCO2)cc1C (centres undefined) | -8 | -0.35 | 91* | 11 | 12 | -11
CCCCN(CCCC)CP(=O)(c1ccccc1)c1ccccc1 | -2 | -5.8* | 24 | -4 | 0 | 4
CN1C(=O)C(CC(=O)Nc2ccc(F)cc2)N(CCCc2ccccc2)C1=S (centres undefined) | -10 | -5.2* | -24 | 6 | 8 | -6
O=C(Nc1ccc(Cl)c(Cl)c1)N1CC=CCC1 | x | -0.29 | x | x | x | x
Cc1ccc2cc(C(c3nnnn3C3CCCC3)N3CCN(c4ccccc4)CC3)c(=O)[nH]c2c1 (centres undefined) | 9 | -6.1* | 14 | -28 | -10 | 28
O=C1Nc2cc(Cl)c(Cl)cc2N(O)N1c1ccccc1 | -1 | 0.093 | 2 | -3 | 1 | 13
N#CCC(=O)N/N=C/c1ccc(Sc2nc3ccccc3s2)o1 | 10 | -5.3* | 8 | -1 | -4 | 1
CCN1CCCC1CNC(=O)c1cc2c(C)nc3ccccc3c2o1 (centres undefined) | 5 | -0.0072 | -8 | 5 | -6 | -5
O=C(O)CCCC(=O)Nc1ccc(C(=O)N2CCCCC2)cc1 | -5 | 0.015 | -20 | 3 | 8 | -3
CCOc1ccc(N(CC(=O)Nc2cccc(F)c2)S(=O)(=O)c2c(C)noc2C)cc1 | 30 | -0.46 | -24 | -11 | -28 | 11
O=S(=O)(c1ccccc1)c1nc(Nc2ccccc2N2CCOCC2)sc1Cl | -11 | -5.3* | -7 | 8 | 13 | -8
Cc1cc(C)c2[nH]c(=O)c(CN(Cc3ccc4c(c3)OCO4)Cc3nnnn3C3CCCC3)cc2c1 | 16 | -3 | 5 | -2 | -15 | 2
CCN(CC)c1nc2n(c(=O)n1)CCO2 | -2 | -0.037 | -28 | -8 | -2 | 8
CCOC(=O)C1CCCN(S(=O)(=O)c2ccccc2)C1 (centres undefined) | -10 | -0.63 | -4 | -9 | 12 | 9
CCOC(=O)c1cc2occc2n1Cc1c(F)cccc1Cl | -1 | 0.098 | -2 | 5 | 3 | -5
C=CCn1c(SCC(=O)Nc2ccccc2)nc2scc(-c3cccs3)c2c1=O | 11 | -5.1* | -11 | 1 | -11 | -1
O=C1CN(C(=O)c2ccc(Br)o2)C(c2ccccc2)c2cc(Cl)ccc2N1 (centres undefined) | -6 | -4.5* | -3 | -22 | 5 | 23
